The values below come from PubChem BioAssay (NCI).

Compounds without any hit were thinned out: in the full panel of roughly 79,000, 15% have a hit. Values without a mark were called inactive. The source made the active and inactive calls. No stated cut-off is given here; in the data, active means growth inhibition above about 70%; inactive means the rest.

Assay [1] is described as follows: NCI Yeast Anticancer Drug Screen. Data for the rad50 strain (AID 155).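 Further: 0% = growth of vehicle-only cultures of the same strain.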 The note with it: S. cerevisiae rad50 strain growth inhibition, stronger effect = higher value. A digest of the protocol: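 Compounds were tested on a yeast strain with an engineered DNA damage repair alteration; the reported value is growth inhibition normalised to vehicle treatment.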
Assay [2] can be described thus: NCI Yeast Anticancer Drug Screen. Data for the mec2-1 strain (AID 157). The note with it: S. cerevisiae mec2-1 strain, stronger effect = higher value. The essentials: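 Mutant yeast (mec2-1) grown with compound; growth inhibition relative to vehicle control reported.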
Assay [3] is described as follows: NCI Yeast Anticancer Drug Screen. Data for the sgs1 mgt1 strain (AID 161).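 Further: 0% = growth of cultures given vehicle only.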 Particulars: S. cerevisiae sgs1 mgt1 strain, stronger effect = higher value. A digest of the protocol: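 Compounds are added to genetically altered yeast, and growth is compared with cultures given vehicle alone to give percent inhibition.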
Assay [4] in a line: NCI Yeast Anticancer Drug Screen. Data for the cln2 rad14 strain (AID 165).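 Further: 0% = growth equal to vehicle treated cultures.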 The note with it: S. cerevisiae cln2 rad14 strain, stronger effect = higher value. The essentials: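 Readout is yeast growth inhibition versus vehicle-treated controls, using a strain with cln2 and rad14 alterations exposed to compound.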
The nature of assay [5]: NCI Yeast Anticancer Drug Screen. Data for the bub3 strain (AID 167). Particulars: S. cerevisiae bub3 mutant strain, stronger effect = higher value. The essentials: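 Growth of a checkpoint-deficient yeast mutant is measured after compound exposure. Values represent inhibition relative to vehicle.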
Assay [6] in a line: NCI Yeast Anticancer Drug Screen. Data for the mlh1 rad18 strain (AID 175). The note with it: S. cerevisiae mlh1 rad18 strain growth inhibition, stronger effect = higher value. The essentials:
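Genetically defined yeast (DNA repair-deficient) exposed to compounds; growth inhibition determined relative to vehicle.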

Setting [7] is: at 5.0 µM (retest, dose inferred, filed as 0.5).
Where [8] appears, read: at 50.0 µM (retest, dose inferred, filed as 5.0).

Regarding `O=C(/C=C/C(=N\Nc1ccccc1)c1ccccc1)c1ccccc1`, the growth inhibition in assay [1] (setting [7]) is 21%; in assay [1] (setting [8]), 90% (active); in assay [1] (at 50.0 µM) it was 37.9%; in assay [2] (setting [7]), 23%; in assay [2] (setting [8]) it was 99% (active); in assay [2] (at 50.0 µM) it was 13.9%. Further, the growth inhibition is 27% in assay [3] (setting [7]); 96% (active) in assay [3] (setting [8]); 26.4% in assay [3] (at 50.0 µM); 46% in assay [4] (setting [7]); 98% (active) in assay [4] (setting [8]); 30.9% in assay [4] (at 50.0 µM). Moreover, the growth inhibition was 67% in assay [5] (setting [7]); 99% (active) in assay [5] (setting [8]); 21.5% in assay [5] (at 50.0 µM); 47% in assay [6] (setting [7]); 95% (active) in assay [6] (setting [8]); 72% (active) in assay [6] (at 50.0 µM).

In the case of `CC(=O)NS(=O)(=O)c1ccc(N=Cc2cc(Cl)cc(Cl)c2O)cc1`, the growth inhibition was 25% in assay [1] (setting [7]); 98% (active) in assay [1] (setting [8]); 83% (active) in assay [1] (at 50.0 µM); 19% in assay [2] (setting [7]); 99% (active) in assay [2] (setting [8]); 92.1% (active) in assay [2] (at 50.0 µM). Besides, the growth inhibition in assay [3] (setting [7]) was 13%; in assay [3] (setting [8]) it was 79% (active); in assay [3] (at 50.0 µM), 44.5%; in assay [4] (setting [7]) it was 46%; in assay [4] (setting [8]) it was 98% (active); in assay [4] (at 50.0 µM), 87.8% (active). The growth inhibition in assay [5] (setting [7]) was 44%; in assay [5] (setting [8]), 99% (active); in assay [5] (at 50.0 µM), 90.7% (active); in assay [6] (setting [7]), 67%; in assay [6] (setting [8]) it was 99% (active); in assay [6] (at 50.0 µM), 88% (active).

For `COC(=O)CSC(=S)Nc1ccc(Cl)cc1`, the growth inhibition in assay [1] (setting [7]) is 3%; in assay [1] (setting [8]), 92% (active); in assay [1] (at 50.0 µM) it was 83.5% (active); in assay [2] (setting [7]), -6%; in assay [2] (setting [8]), 96% (active); in assay [2] (at 50.0 µM) it was 4.25%. In addition, the growth inhibition was -4% in assay [3] (setting [7]); 97% (active) in assay [3] (setting [8]); 44.3% in assay [3] (at 50.0 µM); -5% in assay [4] (setting [7]); 60% in assay [4] (setting [8]); -74.6% in assay [4] (at 50.0 µM). For the same compound, the growth inhibition in assay [5] (setting [7]) was -7%; in assay [5] (setting [8]), 85% (active); in assay [5] (at 50.0 µM), 36.5%; in assay [6] (setting [7]), 7%; in assay [6] (setting [8]) it was 98% (active); in assay [6] (at 50.0 µM) it was 51.4%.

Turning to `O=C(Nc1cccnc1)c1ccc(CSc2ccc(Cl)cc2)o1`, the growth inhibition in assay [1] (setting [7]) was 56%; in assay [1] (setting [8]) it was 97% (active); in assay [1] (at 50.0 µM), 90.6% (active); in assay [2] (setting [7]), 41%; in assay [2] (setting [8]), 98% (active); in assay [2] (at 50.0 µM), 92.3% (active). Moreover, the growth inhibition in assay [3] (setting [7]) was 48%; in assay [3] (setting [8]) it was 97% (active); in assay [3] (at 50.0 µM), 93.8% (active); in assay [4] (setting [7]) it was 40%; in assay [4] (setting [8]) it was 94% (active); in assay [4] (at 50.0 µM), 90.8% (active). Further, the growth inhibition in assay [5] (setting [7]) was 50%; in assay [5] (setting [8]), 63%; in assay [5] (at 50.0 µM), 92.2% (active); in assay [6] (setting [7]) it was 57%; in assay [6] (setting [8]), 94% (active); in assay [6] (at 50.0 µM), 92.2% (active).

Take `Cc1ccc(S(=O)(=O)CC2(Br)CCc3ccccc3C2=O)cc1` (configuration not stated): the growth inhibition was 39% in assay [1] (setting [7]); 71% (active) in assay [1] (setting [8]); 74.8% (active) in assay [1] (at 50.0 µM); 31% in assay [2] (setting [7]); 15% in assay [2] (setting [8]); 62.5% in assay [2] (at 50.0 µM). For the same compound, the growth inhibition was 40% in assay [3] (setting [7]); 74% (active) in assay [3] (setting [8]); 75.3% (active) in assay [3] (at 50.0 µM); 1% in assay [4] (setting [7]); 18% in assay [4] (setting [8]); 38.6% in assay [4] (at 50.0 µM). The growth inhibition in assay [5] (setting [7]) was 12%; in assay [5] (setting [8]), 60%; in assay [5] (at 50.0 µM), 42.5%; in assay [6] (setting [7]), 23%; in assay [6] (setting [8]) it was 48%; in assay [6] (at 50.0 µM), 54.8%.

For `CC(C)OC1=C(Cl)C(=O)c2c(cccc2[N+](=O)[O-])C1=O`, the growth inhibition was 32% in assay [1] (setting [7]); 99% (active) in assay [1] (setting [8]); 26.8% in assay [1] (at 50.0 µM); 38% in assay [2] (setting [7]); 100% (active) in assay [2] (setting [8]); 99.1% (active) in assay [2] (at 50.0 µM). In addition, the growth inhibition in assay [3] (setting [7]) is 48%; in assay [3] (setting [8]), 99% (active); in assay [3] (at 50.0 µM), 99.4% (active); in assay [4] (setting [7]), 19%; in assay [4] (setting [8]) it was 100% (active); in assay [4] (at 50.0 µM) it was 88.5% (active). For the same compound, the growth inhibition is 38% in assay [5] (setting [7]); 94% (active) in assay [5] (setting [8]); 98.5% (active) in assay [5] (at 50.0 µM); 41% in assay [6] (setting [7]); 100% (active) in assay [6] (setting [8]); 71% (active) in assay [6] (at 50.0 µM).

For `CCCC(CC)c1c(O)c(O)c(C(CC)CCC)c(C(CC)CCC)c1C(CC)CCC` (configuration not stated), the growth inhibition in assay [1] (setting [7]) was 4%; in assay [1] (setting [8]) it was 76% (active); in assay [1] (at 50.0 µM), 95.5% (active); in assay [2] (setting [7]), -12%; in assay [2] (setting [8]), 52%; in assay [2] (at 50.0 µM), 97.3% (active). Besides, the growth inhibition is -10% in assay [3] (setting [7]); 76% (active) in assay [3] (setting [8]); 97.9% (active) in assay [3] (at 50.0 µM); 18% in assay [4] (setting [7]); 72% (active) in assay [4] (setting [8]); 97.7% (active) in assay [4] (at 50.0 µM). In addition, the growth inhibition in assay [5] (setting [7]) is -1%; in assay [5] (setting [8]), 59%; in assay [5] (at 50.0 µM), 97.2% (active); in assay [6] (setting [7]) it was -13%; in assay [6] (setting [8]) it was 87% (active); in assay [6] (at 50.0 µM), 96% (active).

Consider `CC12CCC(O)CC1=CCC1C2CCC2(C)C(NC(=O)C(Cc3ccc(O)cc3)NC(=O)OCc3ccccc3)CCC12` (configuration not stated), for which the growth inhibition in assay [1] (setting [7]) was 24%; in assay [1] (setting [8]) it was 94% (active); in assay [1] (at 50.0 µM) it was -7.7%; in assay [2] (setting [7]), 21%; in assay [2] (setting [8]) it was 97% (active); in assay [2] (at 50.0 µM) it was 2.95%. For the same compound, the growth inhibition in assay [3] (setting [7]) is 22%; in assay [3] (setting [8]), 96% (active); in assay [3] (at 50.0 µM), -2.85%; in assay [4] (setting [7]) it was 21%; in assay [4] (setting [8]) it was 94% (active); in assay [4] (at 50.0 µM), 38.6%. Also, the growth inhibition is -4% in assay [5] (setting [7]); 93% (active) in assay [5] (setting [8]); -5.4% in assay [5] (at 50.0 µM); 41% in assay [6] (setting [7]); 96% (active) in assay [6] (setting [8]); -8.2% in assay [6] (at 50.0 µM).

For `O=C(c1ccccc1)N(C(=S)N(C(=O)c1ccccc1)c1ccccc1)c1ccccc1`, the growth inhibition is -3% in assay [1] (setting [7]); 12% in assay [1] (setting [8]); 99% (active) in assay [1] (at 50.0 µM); -1% in assay [2] (setting [7]); -2% in assay [2] (setting [8]); 99.7% (active) in assay [2] (at 50.0 µM). Also, the growth inhibition in assay [3] (setting [7]) was 1%; in assay [3] (setting [8]), -4%; in assay [3] (at 50.0 µM) it was 99.2% (active); in assay [4] (setting [7]), 3%; in assay [4] (setting [8]), -7%; in assay [4] (at 50.0 µM), 98.8% (active). Further, the growth inhibition is 0% in assay [5] (setting [7]); -3% in assay [5] (setting [8]); 99% (active) in assay [5] (at 50.0 µM); -1% in assay [6] (setting [7]); -3% in assay [6] (setting [8]); 99.1% (active) in assay [6] (at 50.0 µM).
